Results taken from the supplement of paper PMC6555819.

Tests used:
Assay in all cases: PBM binding z-score (relative to random genomic background probes); higher = stronger binding; sequences stand for … in GC…GCGATTGACAGCGTAGAATGAAGG
[1] = tested on: FXR:RXRa (NR concentration 270 nM, RXRa partner concentration 90 nM)
Summary of the method: (§1)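 The probes on custom Agilent 4×180K protein-binding microarrays were double-stranded, with 34-nt variable regions bearing direct-repeat seeds, single-nucleotide variants, half-site ablations and random human genomic background sequences. Incubation lasted 1 h with ligand-free nuclear receptor dimers in PBS pH 7.4, 2% milk, 0.02% Triton X-100, 1 mM DTT, 0.2 mg/mL BSA and 0.4 mg/ml salmon testes DNA. Antibodies against each partner (one per run) detected bound dimers, and fluorescence scans were regression-normalized. Binding z-scores take the random background probes as reference.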

[2] = tested on: LXRa:RXRa (NR concentration 270 nM, RXRa partner concentration 90 nM)
Summary of the method: as §1

[3] = tested on: LXRa homodimer (NR concentration 270 nM)
Summary of the method: as §1

[4] = tested on: LXRb:RXRa (NR concentration 270 nM, RXRa partner concentration 90 nM)
Summary of the method: as §1

[5] = tested on: LXRb homodimer (NR concentration 270 nM)
Summary of the method: as §1

[6] = tested on: PPARa:RXRa (NR concentration 270 nM, RXRa partner concentration 90 nM)
Summary of the method: as §1

[7] = tested on: PPARg:RXRa (NR concentration 180 nM, RXRa partner concentration 90 nM)
Summary of the method: as §1

[8] = tested on: PPARg:RXRa 270nM:90nM, anti-RXR (NR concentration 270 nM, RXRa partner concentration 90 nM)
Summary of the method: as §1

[9] = tested on: PPARg:RXRa 30nM:10nM, anti-RXR (NR concentration 30 nM, RXRa partner concentration 10 nM)
Summary of the method: as §1

[10] = tested on: PPARg:RXRa 90nM:30nM, anti-RXR (NR concentration 90 nM, RXRa partner concentration 30 nM)
Summary of the method: as §1

[11] = tested on: PPARg:RXRa DBDmut IVT, anti-RXR (DBD mutation: RXRa K156A/R161A, NR concentration 270 nM, RXRa partner concentration 90 nM)
Summary of the method: as §1

[12] = tested on: PPARg:RXRa IVT, anti-PPARg (NR concentration 270 nM, RXRa partner concentration 90 nM)
Summary of the method: as §1

[13] = tested on: PPARg DBDmut:RXRa IVT, anti-PPARg (DBD mutation: PPARg1 K132A/R137A, NR concentration 270 nM, RXRa partner concentration 90 nM)
Summary of the method: as §1

[14] = tested on: PPARg DBDmut IVT, anti-PPARg (DBD mutation: PPARg1 K132A/R137A, NR concentration 270 nM)
Summary of the method: as §1

[15] = tested on: PPARg homodimer (NR concentration 180 nM)
Summary of the method: as §1

[16] = tested on: PXR:RXRa (NR concentration 270 nM, RXRa partner concentration 90 nM)
Summary of the method: as §1

[17] = tested on: PXR homodimer (NR concentration 270 nM)
Summary of the method: as §1

[18] = tested on: RARa:RXR (NR concentration 270 nM, RXRa partner concentration 90 nM)
Summary of the method: as §1

[19] = tested on: RARa homodimer (NR concentration 270 nM)
Summary of the method: as §1

[20] = tested on: RARb:RXRa (NR concentration 270 nM, RXRa partner concentration 90 nM)
Summary of the method: as §1

| Sequence | PBM binding z-score [1] | PBM binding z-score [2] | PBM binding z-score [3] | PBM binding z-score [4] | PBM binding z-score [5] | PBM binding z-score [6] | PBM binding z-score [7] | PBM binding z-score [8] | PBM binding z-score [9] | PBM binding z-score [10] | PBM binding z-score [11] | PBM binding z-score [12] | PBM binding z-score [13] | PBM binding z-score [14] | PBM binding z-score [15] | PBM binding z-score [16] | PBM binding z-score [17] | PBM binding z-score [18] | PBM binding z-score [19] | PBM binding z-score [20] |
| --- | --- | --- | --- | --- | --- | --- | --- | --- | --- | --- | --- | --- | --- | --- | --- | --- | --- | --- | --- | --- |
| TAGCCTAGGTCATGGGCCAGTATACCACGCGAAC | 4.32 | 3.28 | 0.195 | 2.24 | -0.333 | 4.04 | 3.78 | 3.66 | 0.829 | 2.59 | 1.08 | 2.99 | 0.0326 | -0.324 | 1.77 | 1.62 | -0.133 | 2.54 | -0.386 | 3.7 |
| CCTCGGAGGACAGCAGGAGGTCAGAGCTGCCAGA | 0.706 | 1.02 | 0.292 | 0.728 | -0.764 | 1.48 | -0.245 | -0.0312 | -1.08 | -0.248 | -0.448 | -0.212 | -1.03 | -2.54 | 1.7 | 1.55 | 0.245 | 1.79 | 0.518 | 2.62 |
| CGAACTAGGACAGAACAGGACAGTGAAGGATGAT | -0.286 | -0.561 | -0.364 | -0.706 | -0.58 | -0.0263 | 1.23 | 0.13 | 0.00825 | 0.0847 | 3.37 | 2.51 | 0.329 | 1 | -0.301 | -0.366 | -0.302 | -0.649 | 0.312 | 0.117 |
| GATACAGGGTCAGCTAGACGCCAGAGTATGGAAA | 4.79 | 2.3 | -0.39 | 2.07 | -0.431 | 4.71 | 3.71 | 3.1 | 0.594 | 1.97 | 0.771 | 2.21 | 0.485 | 0.334 | 1.15 | 1.76 | 0.0262 | 2.72 | -0.118 | 3.9 |
| CCGAGTATGTTATGGGGCATTCAGGCAACGGTGA | 0.355 | -0.00818 | -0.0828 | 0.322 | -0.243 | 0.665 | 0.711 | 1.75 | 0.316 | 1.35 | 0.63 | 0.892 | -0.0498 | -0.0954 | 0.937 | 0.0662 | 0.093 | 0.394 | 0.535 | 0.242 |
| GGAACGAGGGCATTCGAGTCGATAGCATGGCGAT | 0.976 | 0.293 | -0.802 | -0.159 | -0.384 | 1.15 | 0.824 | 0.495 | -0.192 | 0.0537 | 2.96 | 2.19 | -0.0559 | -0.671 | -0.141 | 1.5 | 0.546 | 0.428 | -0.54 | 1.48 |
| TCTATTAGGTGATTAGGGCAACCGAAACAGCGGA | 0.654 | 0.587 | 0.0646 | 0.425 | 0.526 | 1.86 | 2.13 | 2.98 | 3.56 | 2.97 | 4.87 | 4.81 | 2.12 | 1.04 | 0.876 | 0.422 | 0.211 | 0.593 | 0.993 | 1.37 |
| GCTATTAGTTGAAAGTGCAACCGAATGATTCTCG | 0.0358 | 0.479 | 0.0569 | 0.177 | 0.0186 | 1.33 | 1.28 | 2.92 | 1.24 | 2.72 | 0.238 | 0.262 | 0.449 | 0.384 | 0.768 | 0.683 | 0.384 | 0.526 | 0.153 | 0.775 |
| ATACCAAGGTGATCGTGAGGTCTTTGATACTAAC | 0.467 | 0.136 | 0.00658 | 0.0706 | -0.603 | 0.646 | 0.322 | 0.105 | -0.238 | -0.296 | 0.237 | 1.08 | 0.449 | 0.702 | 0.551 | 0.655 | -0.114 | 0.833 | 0.255 | 0.705 |
| ACTAGCAGTCCAAGTTTGGGTCACTCAAACAAAG | 0.21 | 0.226 | -0.0309 | 0.795 | -0.524 | 1.13 | -0.105 | 0.22 | -0.155 | -0.0965 | -0.573 | 0.678 | -0.264 | -0.283 | -0.0489 | 0.921 | -0.137 | 1.4 | -0.47 | 1.24 |
| TGAATGAGGATAAAGATCAGGGAACGTGGCGTCG | 0.0362 | -0.419 | -0.157 | -0.514 | -0.0964 | 1.03 | 1.87 | 3.78 | 2.17 | 3.5 | -0.598 | 0.0508 | -0.331 | -0.373 | -0.144 | -0.614 | -0.0385 | -0.537 | -0.101 | -0.238 |
| ACTAGCAGGCCAAGCGTCACTCAAGATTAGTCCG | -0.5 | -0.376 | -0.471 | -0.815 | -0.983 | 0.102 | 1.12 | 1.84 | 0.377 | 1.73 | 1.13 | 0.488 | 0.0158 | -0.899 | -0.388 | -0.885 | -0.421 | -0.946 | -1.3 | 0.43 |
| AGTCAAAATTCAGGACGAGGTAACGTAAAGCACG | 0.194 | -0.186 | 0.224 | -0.188 | -0.336 | 0.0316 | 0.944 | 0.294 | 0.281 | 0.217 | -0.124 | 0.504 | 0.875 | 0.0968 | 0.59 | -0.0686 | 0.0838 | 0.591 | 0.657 | 0.118 |
| TTACCAAGGTGAAAGGTCGTTTATGCACGCCTTG | 3.55 | 3.3 | 0.773 | 3.33 | 0.0475 | 5.2 | 8.69 | 7.73 | 6.93 | 8.46 | 2.69 | 4.38 | 1.05 | 0.279 | 1.68 | 3.9 | 0.719 | 5.53 | 0.296 | 2.75 |
| ACTAGCAGGGCAAGGGTCACTCAAGATTAGTCCG | 2.88 | 2.84 | 0.175 | 2.76 | -0.693 | 4.79 | 8.91 | 7.48 | 7.19 | 7.64 | 2.1 | 4.69 | -0.137 | -0.877 | 1.91 | 3.4 | -0.121 | 4.49 | 0.318 | 3.46 |
| CGTCCAATGTCAATGCTAGGTCAGTGAAAGCATT | 0.511 | 0.781 | 0.797 | 0.644 | -0.123 | 1.01 | -0.028 | 0.117 | -0.386 | 0.0802 | 0.333 | 0.858 | -0.586 | -0.143 | 0.93 | 0.655 | -0.0465 | 1.27 | -0.0899 | 2.17 |
| CCTGCTAGGACATGGTCAGCTAATCTACAGTATG | -0.435 | -0.686 | -0.63 | -0.793 | -0.639 | -1.84 | 0.246 | -0.764 | -0.445 | -0.928 | 0.152 | -0.597 | -0.458 | -0.543 | -0.902 | -0.794 | -0.746 | -0.925 | -0.734 | 0.0895 |
| ATCGAAAGGTCGAGGTAAGTATAGAGAAAGGGAA | 3.98 | 3.46 | 0.361 | 2.66 | 0.336 | 4.29 | 2.72 | 3.32 | 1.2 | 2.24 | 0.0665 | 1.66 | 1.14 | 1.3 | 1.24 | 2.31 | 0.464 | 3.24 | 1.21 | 4.06 |
